# In article PMC7862700, “An all-to-all approach to the identification of sequence-specific readers for epigenetic DNA modifications on cytosine”:
# Assays:
# Experiment in all cases: DAPPL (digital affinity profiling via proximity ligation, sequencing); 10 mM Tris-HCl pH 7.5, 50 mM NaCl, 1 mM DTT, 4% glycerol, room temperature, 30 min; GST-TFs on glutathione beads, 16-mer random dsDNA library, 0.1% formaldehyde crosslink after washing; high values mean tight binding
# [1] = target: T1, FEV (Homo sapiens, UniProt Q99581 1-238); conditions: protein: recombinant; tags: N-terminal GST; dsDNA, one strand shown
# T1 sequence: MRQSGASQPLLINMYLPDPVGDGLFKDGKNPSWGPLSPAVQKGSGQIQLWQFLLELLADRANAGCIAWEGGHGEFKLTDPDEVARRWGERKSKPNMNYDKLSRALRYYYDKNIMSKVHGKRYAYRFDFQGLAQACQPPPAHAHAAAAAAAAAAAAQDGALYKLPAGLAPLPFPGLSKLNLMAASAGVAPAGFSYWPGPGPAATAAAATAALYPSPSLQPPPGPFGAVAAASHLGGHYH
# How it was run: (§1)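 Beads coated with glutathione captured GST-fused human transcription factors that had been expressed in yeast, and the factors were then given DNA barcodes and pooled with a tag-only sample. The pools were incubated with 200 nmole of a random double-stranded 16-mer DNA library in Tris/NaCl/DTT/glycerol buffer for 30 min at room temperature, washed, crosslinked with 0.1% formaldehyde and proximity-ligated with BsaI/T4 ligase at 37 °C for 1 h. PCR amplification and Illumina NextSeq500 sequencing came last. Binding signal is each hexamer's read frequency for a factor divided by its frequency for the tag-only sample.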
# [2] = target: ETV5 (Homo sapiens, UniProt P41161 1-510); conditions: protein: recombinant; tags: N-terminal GST; dsDNA, one strand shown
# Chain of ETV5 (P41161 whole entry): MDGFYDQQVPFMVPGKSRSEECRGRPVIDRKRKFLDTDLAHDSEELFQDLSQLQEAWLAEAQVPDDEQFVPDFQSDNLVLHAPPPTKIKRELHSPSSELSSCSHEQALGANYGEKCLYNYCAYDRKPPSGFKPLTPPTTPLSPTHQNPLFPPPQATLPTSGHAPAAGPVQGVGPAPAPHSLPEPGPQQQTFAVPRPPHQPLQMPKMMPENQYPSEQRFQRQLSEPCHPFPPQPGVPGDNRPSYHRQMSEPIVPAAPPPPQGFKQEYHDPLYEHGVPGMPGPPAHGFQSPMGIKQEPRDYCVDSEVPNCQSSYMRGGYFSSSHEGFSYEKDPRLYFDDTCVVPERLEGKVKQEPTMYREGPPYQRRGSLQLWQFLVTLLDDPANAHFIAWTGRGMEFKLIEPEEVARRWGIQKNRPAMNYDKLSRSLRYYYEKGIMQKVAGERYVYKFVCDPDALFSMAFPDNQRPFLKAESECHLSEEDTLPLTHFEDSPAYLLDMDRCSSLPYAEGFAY
# How it was run: as §1
# [3] = target: HSF1 (Homo sapiens, UniProt Q00613 1-529); conditions: protein: recombinant; tags: N-terminal GST; chain copies: 3; dsDNA, one strand shown
# Chain of HSF1 (Q00613 whole entry): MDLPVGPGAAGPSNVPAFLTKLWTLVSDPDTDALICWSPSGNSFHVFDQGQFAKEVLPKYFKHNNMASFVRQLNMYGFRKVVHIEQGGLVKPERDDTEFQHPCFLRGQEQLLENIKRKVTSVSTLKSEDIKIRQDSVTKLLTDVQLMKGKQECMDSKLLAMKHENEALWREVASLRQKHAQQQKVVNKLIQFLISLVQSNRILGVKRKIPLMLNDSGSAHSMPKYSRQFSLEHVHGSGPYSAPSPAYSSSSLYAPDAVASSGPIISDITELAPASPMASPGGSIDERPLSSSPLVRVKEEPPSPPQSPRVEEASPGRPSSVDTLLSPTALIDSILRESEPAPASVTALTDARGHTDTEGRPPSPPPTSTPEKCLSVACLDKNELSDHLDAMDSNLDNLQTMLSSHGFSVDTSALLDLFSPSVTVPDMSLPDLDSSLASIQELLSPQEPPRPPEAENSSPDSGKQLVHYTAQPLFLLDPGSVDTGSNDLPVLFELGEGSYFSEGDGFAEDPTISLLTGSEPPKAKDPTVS
# How it was run: as §1
# [4] = target: T2, SPIC (Homo sapiens, UniProt Q8N5J4 1-248); conditions: protein: recombinant; tags: N-terminal GST; dsDNA, one strand shown
# T2 sequence: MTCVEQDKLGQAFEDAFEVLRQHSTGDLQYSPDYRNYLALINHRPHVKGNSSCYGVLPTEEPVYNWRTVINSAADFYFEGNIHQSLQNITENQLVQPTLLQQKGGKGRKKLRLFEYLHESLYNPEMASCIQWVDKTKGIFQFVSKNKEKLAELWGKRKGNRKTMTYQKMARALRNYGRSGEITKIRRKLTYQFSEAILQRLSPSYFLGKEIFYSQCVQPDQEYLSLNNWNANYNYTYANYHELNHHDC
# How it was run: as §1
# [5] = target: ELF4 (Homo sapiens, UniProt Q99607 1-663); conditions: protein: recombinant; tags: N-terminal GST; dsDNA, one strand shown
# Chain of ELF4 (Q99607 whole entry): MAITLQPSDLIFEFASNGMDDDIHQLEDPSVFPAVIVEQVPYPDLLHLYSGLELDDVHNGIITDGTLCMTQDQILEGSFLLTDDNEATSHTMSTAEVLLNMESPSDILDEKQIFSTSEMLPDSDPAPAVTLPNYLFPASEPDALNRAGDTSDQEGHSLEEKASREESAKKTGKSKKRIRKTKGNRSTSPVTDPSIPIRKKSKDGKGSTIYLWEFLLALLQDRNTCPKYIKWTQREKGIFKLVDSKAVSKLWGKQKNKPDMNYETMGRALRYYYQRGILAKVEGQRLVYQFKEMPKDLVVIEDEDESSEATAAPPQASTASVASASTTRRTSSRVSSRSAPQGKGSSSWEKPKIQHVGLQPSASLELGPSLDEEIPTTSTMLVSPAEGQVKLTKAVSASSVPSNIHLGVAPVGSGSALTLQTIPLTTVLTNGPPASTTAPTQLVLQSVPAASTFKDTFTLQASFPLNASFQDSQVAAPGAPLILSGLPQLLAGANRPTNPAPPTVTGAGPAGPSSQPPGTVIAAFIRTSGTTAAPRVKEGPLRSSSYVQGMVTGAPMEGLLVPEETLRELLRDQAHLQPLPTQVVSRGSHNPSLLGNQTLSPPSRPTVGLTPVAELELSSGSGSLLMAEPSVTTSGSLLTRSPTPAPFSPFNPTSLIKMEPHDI
# How it was run: as §1
# [6] = target: T3, ELK4 (Homo sapiens, UniProt P28324-2 1-405); conditions: protein: recombinant; tags: N-terminal GST; dsDNA, one strand shown
# T3 sequence: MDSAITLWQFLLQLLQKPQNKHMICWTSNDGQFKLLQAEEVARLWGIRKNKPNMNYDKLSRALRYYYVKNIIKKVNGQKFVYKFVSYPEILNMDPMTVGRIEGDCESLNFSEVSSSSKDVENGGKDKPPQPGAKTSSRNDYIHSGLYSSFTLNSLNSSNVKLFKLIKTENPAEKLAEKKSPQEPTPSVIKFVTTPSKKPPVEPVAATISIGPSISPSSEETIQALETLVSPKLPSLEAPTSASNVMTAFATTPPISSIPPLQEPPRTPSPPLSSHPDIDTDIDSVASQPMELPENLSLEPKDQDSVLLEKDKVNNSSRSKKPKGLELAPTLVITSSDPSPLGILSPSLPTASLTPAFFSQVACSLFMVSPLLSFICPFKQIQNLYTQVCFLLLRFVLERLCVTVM
# How it was run: as §1
# [7] = target: T4, ETV2 (Homo sapiens, UniProt O00321 1-342); conditions: protein: recombinant; tags: N-terminal GST; dsDNA, one strand shown
# T4 sequence: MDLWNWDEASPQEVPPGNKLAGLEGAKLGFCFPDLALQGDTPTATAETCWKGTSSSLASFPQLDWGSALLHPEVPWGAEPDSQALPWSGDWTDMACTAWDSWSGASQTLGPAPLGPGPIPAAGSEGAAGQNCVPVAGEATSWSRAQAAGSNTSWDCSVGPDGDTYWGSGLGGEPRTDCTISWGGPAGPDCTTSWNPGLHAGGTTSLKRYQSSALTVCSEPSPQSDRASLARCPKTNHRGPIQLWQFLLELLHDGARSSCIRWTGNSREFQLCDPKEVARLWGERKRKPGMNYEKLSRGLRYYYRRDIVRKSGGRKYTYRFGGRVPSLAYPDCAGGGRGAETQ
# How it was run: as §1
# [8] = target: T5, ELF3 (Homo sapiens, UniProt P78545 1-371); conditions: protein: recombinant; tags: N-terminal GST; dsDNA, one strand shown
# T5 sequence: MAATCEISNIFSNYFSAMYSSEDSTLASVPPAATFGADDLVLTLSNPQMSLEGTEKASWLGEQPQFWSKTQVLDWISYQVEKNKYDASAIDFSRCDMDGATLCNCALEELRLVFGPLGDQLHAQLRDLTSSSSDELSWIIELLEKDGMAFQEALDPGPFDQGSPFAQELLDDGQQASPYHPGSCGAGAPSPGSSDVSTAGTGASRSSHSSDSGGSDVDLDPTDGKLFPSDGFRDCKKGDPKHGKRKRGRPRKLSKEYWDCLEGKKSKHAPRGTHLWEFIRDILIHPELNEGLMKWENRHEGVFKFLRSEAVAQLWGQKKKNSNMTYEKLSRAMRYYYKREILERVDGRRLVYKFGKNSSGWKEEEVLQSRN
# How it was run: as §1
# [9] = target: CRX (Homo sapiens, UniProt O43186 1-299); conditions: protein: recombinant; tags: N-terminal GST; dsDNA, one strand shown
# Chain of CRX (O43186 whole entry): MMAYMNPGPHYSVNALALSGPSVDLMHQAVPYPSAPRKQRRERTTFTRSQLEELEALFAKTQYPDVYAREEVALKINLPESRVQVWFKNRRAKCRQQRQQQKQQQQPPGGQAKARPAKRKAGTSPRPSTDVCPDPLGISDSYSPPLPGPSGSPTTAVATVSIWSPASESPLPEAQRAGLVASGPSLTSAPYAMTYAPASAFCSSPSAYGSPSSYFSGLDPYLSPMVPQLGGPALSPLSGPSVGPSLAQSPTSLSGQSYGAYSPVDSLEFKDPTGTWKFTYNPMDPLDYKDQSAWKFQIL
# How it was run: as §1
# [10] = target: ETV1 (Homo sapiens, UniProt P50549 1-477); conditions: protein: recombinant; tags: N-terminal GST; dsDNA, one strand shown
# Chain of ETV1 (P50549 whole entry): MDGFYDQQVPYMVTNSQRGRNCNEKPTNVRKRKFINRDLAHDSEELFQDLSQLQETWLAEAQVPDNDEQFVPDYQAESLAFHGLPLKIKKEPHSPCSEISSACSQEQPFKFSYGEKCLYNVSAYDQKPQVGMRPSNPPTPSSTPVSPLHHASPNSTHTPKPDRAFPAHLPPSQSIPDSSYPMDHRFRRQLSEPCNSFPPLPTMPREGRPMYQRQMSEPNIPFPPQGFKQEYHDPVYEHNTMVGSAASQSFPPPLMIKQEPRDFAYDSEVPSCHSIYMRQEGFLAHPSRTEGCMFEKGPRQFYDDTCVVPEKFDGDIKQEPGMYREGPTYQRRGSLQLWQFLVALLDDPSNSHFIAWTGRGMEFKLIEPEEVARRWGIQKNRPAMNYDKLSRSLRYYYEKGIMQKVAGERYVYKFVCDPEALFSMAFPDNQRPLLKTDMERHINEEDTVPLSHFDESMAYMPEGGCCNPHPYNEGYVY
# How it was run: as §1
# [11] = target: T6, ERF (Homo sapiens, UniProt P50548 1-548); conditions: protein: recombinant; tags: N-terminal GST; dsDNA, one strand shown
# T6 sequence: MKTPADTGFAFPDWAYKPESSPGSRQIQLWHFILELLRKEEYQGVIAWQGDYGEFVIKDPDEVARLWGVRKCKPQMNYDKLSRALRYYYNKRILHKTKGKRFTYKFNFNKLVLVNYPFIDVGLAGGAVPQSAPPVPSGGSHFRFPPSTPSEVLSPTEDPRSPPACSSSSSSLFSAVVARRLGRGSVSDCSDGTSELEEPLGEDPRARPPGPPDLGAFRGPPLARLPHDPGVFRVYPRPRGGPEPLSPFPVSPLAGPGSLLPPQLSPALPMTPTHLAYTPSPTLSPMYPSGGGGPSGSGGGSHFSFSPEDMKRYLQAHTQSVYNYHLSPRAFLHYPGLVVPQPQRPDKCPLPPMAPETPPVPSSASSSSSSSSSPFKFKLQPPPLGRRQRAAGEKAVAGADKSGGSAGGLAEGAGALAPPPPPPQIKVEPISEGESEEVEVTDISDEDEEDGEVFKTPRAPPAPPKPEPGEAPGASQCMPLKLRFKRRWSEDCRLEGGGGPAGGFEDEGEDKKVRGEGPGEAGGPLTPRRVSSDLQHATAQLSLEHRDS
# How it was run: as §1
# [12] = target: T7, ETV3L (Homo sapiens, UniProt Q6ZN32 1-361); conditions: protein: recombinant; tags: N-terminal GST; dsDNA, one strand shown
# T7 sequence: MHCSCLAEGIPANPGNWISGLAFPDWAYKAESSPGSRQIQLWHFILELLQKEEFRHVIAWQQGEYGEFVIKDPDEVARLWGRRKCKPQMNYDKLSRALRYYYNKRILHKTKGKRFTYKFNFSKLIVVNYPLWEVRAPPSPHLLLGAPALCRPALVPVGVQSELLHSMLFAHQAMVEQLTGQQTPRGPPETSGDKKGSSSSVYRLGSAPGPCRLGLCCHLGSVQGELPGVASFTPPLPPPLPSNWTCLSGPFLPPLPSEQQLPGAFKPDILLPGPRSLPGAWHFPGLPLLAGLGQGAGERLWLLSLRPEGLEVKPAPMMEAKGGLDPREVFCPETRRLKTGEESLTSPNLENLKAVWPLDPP
# How it was run: as §1
# [13] = target: T8, ETS2 (Homo sapiens, UniProt P15036 1-469); conditions: protein: recombinant; tags: N-terminal GST; dsDNA, one strand shown
# T8 sequence: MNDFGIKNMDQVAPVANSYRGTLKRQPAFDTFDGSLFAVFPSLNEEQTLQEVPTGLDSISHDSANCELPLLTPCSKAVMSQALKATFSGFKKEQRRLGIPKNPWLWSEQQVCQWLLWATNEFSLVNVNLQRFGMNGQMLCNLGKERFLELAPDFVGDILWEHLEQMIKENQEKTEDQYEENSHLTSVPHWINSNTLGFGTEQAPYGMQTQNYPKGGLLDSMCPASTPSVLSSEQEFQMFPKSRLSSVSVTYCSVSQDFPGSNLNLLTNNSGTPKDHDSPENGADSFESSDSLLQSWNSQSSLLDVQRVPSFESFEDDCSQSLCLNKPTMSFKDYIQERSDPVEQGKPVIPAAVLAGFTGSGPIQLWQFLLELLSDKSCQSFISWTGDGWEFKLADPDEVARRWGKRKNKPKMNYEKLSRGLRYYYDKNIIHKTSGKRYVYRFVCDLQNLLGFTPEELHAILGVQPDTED
# How it was run: as §1
# [14] = target: T9, SPDEF (Homo sapiens, UniProt O95238 1-335); conditions: protein: recombinant; tags: N-terminal GST; dsDNA, one strand shown
# T9 sequence: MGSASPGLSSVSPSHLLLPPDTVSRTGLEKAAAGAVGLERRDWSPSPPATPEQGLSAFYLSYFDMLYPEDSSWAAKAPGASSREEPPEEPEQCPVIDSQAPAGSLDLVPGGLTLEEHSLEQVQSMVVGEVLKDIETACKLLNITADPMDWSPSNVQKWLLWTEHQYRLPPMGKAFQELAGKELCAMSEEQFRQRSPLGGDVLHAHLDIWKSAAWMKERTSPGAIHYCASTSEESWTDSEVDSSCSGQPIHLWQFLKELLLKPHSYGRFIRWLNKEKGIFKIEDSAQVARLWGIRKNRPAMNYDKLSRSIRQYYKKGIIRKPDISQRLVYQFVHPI
# How it was run: as §1
# [15] = target: T10, ETV7 (Homo sapiens, UniProt Q9Y603 1-341); conditions: protein: recombinant; tags: N-terminal GST; dsDNA, one strand shown
# T10 sequence: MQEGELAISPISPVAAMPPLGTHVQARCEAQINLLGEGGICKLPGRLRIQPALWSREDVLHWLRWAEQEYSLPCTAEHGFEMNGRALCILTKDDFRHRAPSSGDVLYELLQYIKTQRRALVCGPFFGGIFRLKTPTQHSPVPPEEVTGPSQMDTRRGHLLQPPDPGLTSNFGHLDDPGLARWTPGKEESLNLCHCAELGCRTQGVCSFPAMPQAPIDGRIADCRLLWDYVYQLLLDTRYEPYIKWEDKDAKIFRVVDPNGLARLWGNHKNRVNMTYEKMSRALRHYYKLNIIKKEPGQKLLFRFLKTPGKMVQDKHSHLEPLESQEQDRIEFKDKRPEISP
# How it was run: as §1
# [16] = target: T11, ELF5 (Homo sapiens, UniProt Q9UKW6-2 1-255); conditions: protein: recombinant; tags: N-terminal GST; dsDNA, one strand shown
# T11 sequence: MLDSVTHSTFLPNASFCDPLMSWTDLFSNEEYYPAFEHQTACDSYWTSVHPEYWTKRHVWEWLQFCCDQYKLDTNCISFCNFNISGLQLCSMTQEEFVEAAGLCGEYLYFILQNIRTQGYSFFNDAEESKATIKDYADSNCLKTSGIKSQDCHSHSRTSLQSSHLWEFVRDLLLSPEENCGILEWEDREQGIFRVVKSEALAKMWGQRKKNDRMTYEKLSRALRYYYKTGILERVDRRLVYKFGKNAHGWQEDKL
# How it was run: as §1
# [17] = target: T12, ETV3 (Homo sapiens, UniProt P41162-2 1-143); conditions: protein: recombinant; tags: N-terminal GST; dsDNA, one strand shown
# T12 sequence: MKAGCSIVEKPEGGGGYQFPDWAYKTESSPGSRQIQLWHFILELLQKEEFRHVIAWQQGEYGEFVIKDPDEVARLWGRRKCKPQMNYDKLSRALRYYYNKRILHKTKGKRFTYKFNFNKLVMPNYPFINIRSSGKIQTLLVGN
# How it was run: as §1
# [18] = target: ETV6 (Homo sapiens, UniProt P41212 1-452); conditions: protein: recombinant; tags: N-terminal GST; dsDNA, one strand shown
# Chain of ETV6 (P41212 whole entry): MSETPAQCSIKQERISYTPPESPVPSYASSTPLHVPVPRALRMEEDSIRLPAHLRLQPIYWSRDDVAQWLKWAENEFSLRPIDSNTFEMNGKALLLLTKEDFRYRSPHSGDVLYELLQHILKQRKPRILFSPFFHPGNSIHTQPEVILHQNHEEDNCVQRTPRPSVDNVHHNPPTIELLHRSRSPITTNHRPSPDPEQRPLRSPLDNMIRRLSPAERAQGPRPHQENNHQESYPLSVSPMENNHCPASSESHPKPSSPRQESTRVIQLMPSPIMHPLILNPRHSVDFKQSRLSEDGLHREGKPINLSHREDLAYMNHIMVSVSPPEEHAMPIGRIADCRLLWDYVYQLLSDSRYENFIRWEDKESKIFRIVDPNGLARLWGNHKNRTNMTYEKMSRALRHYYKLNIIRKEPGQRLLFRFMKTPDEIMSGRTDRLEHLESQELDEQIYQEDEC
# How it was run: as §1
sequence,measurement,setting,value
TATTCG,binding signal,[1],"1.06 fold enrichment (6-mer frequency, TF over GST control)"
same,binding signal,[2],"1.11 fold enrichment (6-mer frequency, TF over GST control)"
same,binding signal,[3],"1.64 fold enrichment (6-mer frequency, TF over GST control)"
same,binding signal,[4],"1.17 fold enrichment (6-mer frequency, TF over GST control)"
same,binding signal,[5],"1.17 fold enrichment (6-mer frequency, TF over GST control)"
same,binding signal,[6],"1.22 fold enrichment (6-mer frequency, TF over GST control)"
same,binding signal,[7],"1.24 fold enrichment (6-mer frequency, TF over GST control)"
same,binding signal,[8],"1.35 fold enrichment (6-mer frequency, TF over GST control)"
same,binding signal,[9],"1.43 fold enrichment (6-mer frequency, TF over GST control)"
same,binding signal,[10],"1.05 fold enrichment (6-mer frequency, TF over GST control)"
same,binding signal,[11],"1.17 fold enrichment (6-mer frequency, TF over GST control)"
same,binding signal,[12],"1.16 fold enrichment (6-mer frequency, TF over GST control)"
same,binding signal,[13],"1.13 fold enrichment (6-mer frequency, TF over GST control)"
same,binding signal,[14],"1.1 fold enrichment (6-mer frequency, TF over GST control)"
same,binding signal,[15],"1.19 fold enrichment (6-mer frequency, TF over GST control)"
same,binding signal,[16],"1.09 fold enrichment (6-mer frequency, TF over GST control)"
same,binding signal,[17],"1.19 fold enrichment (6-mer frequency, TF over GST control)"
same,binding signal,[18],"1.02 fold enrichment (6-mer frequency, TF over GST control)"
